# Compound activity: PubChem, National Center for Advancing Translational Sciences (NCATS)
# An excerpt weighted towards active compounds, which were near 7.9% of everything screened.
# SW480 rerep – A quantitative high throughput screen for small molecules that induce DNA re-replication in SW480 colon adenocarcinoma cells. Potency, µM (highest dose often 46.1 µM), inactives show top-dose re-replication activation, actives largely listed as activators. SW480 DNA re-replication, Hoechst DNA content imaging, 48 h. 340,000 compounds, 1.8% hits; further: % of control where 0% means no effect; nearly all actives have a fitted effect of over 55% in size
#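 Hoechst fluorescence of nuclei (405 nm excitation, 500-530 nm emission) measured by plate-scanning imager after 48 hr compound exposure at 37 C; re-replication scored as increased number of nuclei with elevated intensity.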
# KB-3-1 tox – qHTS assay for MDR1-selective chemotherapeutics: Primary screen using the parental adenocarcinoma cell KB-3-1; KB-3-1 viability, CellTiter-Glo ATP luminescence, 72 h; 400,000 compounds, 1.4% hits; Potency, µM (series often up to 46.1 µM), usual class: cytotoxic; further: on the % scale 0 is the no-effect control and ±100 the full control effect; nearly all actives have a fitted effect of over 60% in size
#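 Screening of KB-3-1 cells (DMEM, 10% FBS, phenol-red free) ran from lowest to highest compound concentration; after 72 h at 37 °C viability was read luminescently and curves fitted.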
# HT1080 IDH1KD tx – qHTS for induction of synthetic lethality in tumor cells producing 2HG: qHTS for the HT-1080-IDH1KD cell line; HT-1080 IDH1 knockdown viability, ATP luminescence, 48 h; Potency, µM (doses to about 46.1 µM), for inactives: at the highest dose activity, negative = toxicity, most hits filed as cytotoxic; 360,000 compounds, 2% hits;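 further: 0% = DMSO wells and -100% = cell-free medium wells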
#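 Assay cells: HT-1080 with IDH1 knockdown, 750 per well, RPMI/5% FBS. Exposure: 48 h at 37 °C following 2 h pre-incubation. Read: CellTiter-Glo luminescence; fitted concentration-response, curve class assigned.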
# HT1080NT lethal – qHTS for induction of synthetic lethality in tumor cells producing 2HG: qHTS for the HT-1080-NT fibrosarcoma cell line; HT-1080-NT fibrosarcoma viability, CellTiter-Glo ATP luminescence, 48 h; Potency, µM (series often up to 46.1 µM), for inactives: at the highest dose activity, negative = less viability, usual class: cytotoxic; 360,000 compounds, 1.6% hits; AID 686970, 2013;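 further: NT is the 2HG producing partner of a matched IDH1 knockdown line; 0% = DMSO-treated cells and -100% = media-only wells without cells; nearly all actives have a fitted effect of over 55% in size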
#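 A 48-hour cytotoxicity screen used HT-1080-NT cells plated 2 hours before compound delivery. ATP-based CellTiter-Glo luminescence measured viability, normalized to DMSO and no-cell controls.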
# KB-V1 MDR tox – qHTS assay for MDR1-selective chemotherapeutics: Primary screen using the drug-selected MDR subline cells KB-V1; KB-V1 MDR cells viability, CellTiter-Glo, 72 h; Potency, µM (doses to about 46.1 µM), usual class: cytotoxic; 400,000 compounds, 3.4% hits; AID 1347076, 2019; further: on the % scale 0 is the no-effect control and ±100 the full control effect; nearly all actives have a fitted effect of over 60% in size
#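 Luminescent ATP read-out (CellTiter-Glo, 10 min) measures survival of drug-selected KB-V1 MDR cells after 72 h, 37 degrees C compound exposure. Medium: phenol-red-free DMEM, 10% FBS. Values from fitted concentration-response curves.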
# MCF10A rerep – A quantitative high throughput screen for small molecules that induce DNA re-replication in MCF 10a normal breast cells; MCF 10A DNA re-replication, Hoechst nuclear intensity, 48 h; Potency, µM (highest dose often 46.1 µM), for the others: at the top dose activity, positive = re-replication, usual class: activators; 350,000 compounds, 2.9% hits; AID 624296, 2012; further: % of control where 0% means no effect; nearly all actives have a fitted effect of over 50% in size
# The depositor's hits bear a star; i = inactive; ? = inconclusive; . = not tested or not shown; [ ] = another dose, or the depositor's remark. The call rests on the fitted dose curve; in most records, active means well fitted curve in the direction sought with a large enough effect; inconclusive means small, poorly fitted or top-dose-only effect, or another doubt; inactive means no such curve, though single readings can be large; an effect the other way counts as inactive or inconclusive. Potency means the concentration at half of the fitted maximal effect.
SMILES,SW480 rerep,KB-3-1 tox,HT1080 IDH1KD tx,HT1080NT lethal,KB-V1 MDR tox,MCF10A rerep
Cn1c(=O)c2c(nc(NCC3CCCC(CN)C3)n2Cc2ccc(Cl)cc2Cl)n(C)c1=O (stereo not given),4.1µM*,?,-29%,?,?,?
Cc1ccc(S(=O)(=O)NN=C2C(=O)C3CCC2C3Cl)cc1 (stereo not given),-3%,i,11%,13%,i,1%
Cc1ccc(NC(=O)/C=C/c2cccs2)c([N+](=O)[O-])c1,21µM*,?,-22%,?,5.8µM*,?
O=[N+]([O-])c1ccc(Nc2c3ccccc3nc3ccccc23)cc1,3%,i,?,?,i,5%
Cc1ccc(CC2(OCCN(C)C)CCC(C(C)(C)C)CC2)cc1 (stereo not given),24%,?,-2%,-6%,18µM*,?
CC(=O)c1sc2nc(-c3ccc(C)cc3)c3c(c2c1N)CCCC3,2.9µM*,i,-22%,-5%,18µM*,2.3µM*
CC(=O)N(CCS(=O)(=O)c1ccc(Cl)cc1)Cc1cccs1,-10%,i,-4%,-13%,i,-1%
CCOc1cc2nc(-c3ccc(OC)c(OC)c3)nc(NCCCN3CCOCC3)c2cc1OC,?,i,?,?,?,12µM*
COc1ccc(-c2cc(C)no2)cc1S(=O)(=O)N(C)c1ccc(C)cc1,-5%,?,?,?,8.2µM*,7.3µM*
CCC12CCC3c4ccc(O)cc4CCC3C1CC(O)C2O (stereo not given),?,i,?,?,i,18µM*
COc1ccc2nc(NC(=O)c3cccc(OCc4c(C)noc4C)c3)sc2c1,?,18µM*,?,?,3.7µM*,19%
O=C(CCCn1c(=O)[nH]c2cc(Cl)ccc2c1=O)NC1CCCCCC1,-2%,i,2%,-4%,21µM*,0%
N#Cc1c(F)cccc1N1CCN(Cc2ccc3c(c2)OCO3)CC1,-9%,i,-20%,-21%,i,?
COc1ccccc1N1CCN(S(=O)(=O)CCNC(=O)CC2CCCC2)CC1,.,i,-5%,3%,?,.
O=C(CN1C(=O)CC(c2ccco2)Sc2ccccc21)Nc1cccc(C(F)(F)F)c1 (stereo not given),.,?,.,.,21µM*,.
CN(C)N(C(=O)c1cc(-c2cccs2)nn1-c1ccccc1)C1CCS(=O)(=O)C1 (stereo not given),-9%,i,-1%,-6%,i,22%
Cc1ccc(C(C)NC(=O)CSc2ccc(S(=O)(=O)N3CCOCC3)cn2)cc1C (stereo not given),3%,i,-4%,-2%,18µM*,14%
CCOP(=O)(OCC)c1nc(/C=C/c2ccccc2)oc1NCc1ccccc1,21µM*,?,-20%,-22%,?,?
CCCn1c(SC(C(=O)Nc2cccc(OC)c2)c2ccccc2)nc2ccccc2c1=O (stereo not given),?,i,8%,9%,i,1%
N#Cc1ccc(OCC(=O)N2CCCC2=O)cc1,-13%,i,10%,2%,i,-2%
CC(Oc1cccc(Cl)c1)C(=O)Nc1ccc(N2CCOCC2)cc1N1CCOCC1 (stereo not given),-95%[9.22 µM],i,-2%,-26%,16µM*,?
COC(=O)c1ccc(CNCC(O)COc2ccc(-c3ccccc3)cc2)cc1 (stereo not given),?,i,-10%,-15%,i,?
S=C(NCCCc1cnc[nH]1)NCCCN(Cc1ccc(Cl)cc1)c1ccc(-c2ccccc2)cn1,.,?,.,.,i,.
COc1ccc(C(=O)NC(=S)Nc2ccccc2N2CCOCC2)cc1Br,-1%,i,5%,5%,16µM*,?
CC1=NN(c2nc3ccccc3[nH]2)C(=O)C1Cc1ccccc1 (stereo not given),2.9µM*,?,?,2.1µM*,?,?
SMILES,SW480 rerep,KB-3-1 tox,HT1080 IDH1KD tx,HT1080NT lethal,KB-V1 MDR tox,MCF10A rerep
CCc1ccc(NC(=O)Cn2cc(S(=O)(=O)c3ccc(F)cc3)c(=O)c3cc(OC)ccc32)cc1,.,i,.,.,i,.
COc1cccc(-c2nn(C)c3sc(C(=O)NCc4ccco4)cc23)c1,9%,?,?,-21%,i,6.3µM*
COc1ccc(CC(=O)N2CCC(CCC(=O)Nc3ccccc3)CC2)cc1,21%,.,-16%,0%,.,23µM*
COc1ccc2oc(=O)c(-c3nnc(NCc4ccco4)s3)cc2c1,8.9µM*,?,?,-21%,?,7.3µM*
CCCCc1nc2n[nH]c(N)c2c2c1CCCC2,1%,4.1µM*,-11%,-19%,0.52µM*,?
O=C(NNc1cc(C(F)(F)F)nc2ccccc12)Nc1cccc(Cl)c1,4%,i,21µM*,?,i,?
Cc1ccnc(NC(=O)CSc2ccc3c(c2)OCCO3)c1,-5%,i,0%,7%,18µM*,3%
O=C(NC1CCCCC1)[C@@H]1CC=C[C@@H]2CCN(Cc3ccc(Cl)c(Cl)c3)C(=O)[C@@H]21,.,i,.,.,i,.
COc1cccc(Oc2nc3c(c(=O)n(Cc4ccccc4F)c(=O)n3C)n2C)c1,.,i,.,.,i,.
COc1cccc(Cn2c(=O)n(Cc3ccccc3)c(=O)c3c2c2cc(OC)ccc2n3C)c1,.,i,.,.,i,.
CCn1cc(S(=O)(=O)c2ccc(Cl)cc2)c(=O)c2cc(OC)ccc21,-7%,i,0%,24%,15µM*,4%
COC(=O)CC1C(=O)NCCN1C(=O)c1ccc(Cl)cc1 (stereo not given),-17%,i,18%,-1%,i,-28%
COc1cc2c(cc1OC)-c1nc3ccccc3c(=O)n1C(C)(C)C2,-2%,i,-17%,-5%,9.2µM*,-6%
Oc1cccc2ccc[n+](CC(O)CBr)c12 (stereo not given),.,i,.,.,i,.
CC(C)(C)C(=O)NNC(=O)c1cc(C(C)(C)C)nn1Cc1ccccc1,-11%,?,-16%,-6%,i,-2%
CCC(Oc1ccc(Br)cc1)C(=O)N1CCN(c2ncccn2)CC1 (stereo not given),4%,?,1%,-4%,?,8%
CCOc1ccc2nc(SCC(=O)NNC(=O)c3ccco3)c(C)cc2c1,-9%,?,-1%,12%,i,9%
